Measured values: PubChem BioAssay (EPA / NIEHS)
Active and inactive are the calls of the source. How the source made its calls: active means hit-call score of the fitted dose curve at least 0.9, where 1 is the maximum; inactive means score below 0.9.

Biological target: Bile acid receptor (Homo sapiens) (UniProt Q96RI1)
Assay: ATG_IR1_CIS: Attagene CIS-FACTORIAL HepG2 Assay for human Nuclear Receptor Subfamily 1 Group H Member 4 (NR1H4), IR1 submotif (AID 2282946)
Conditions: IR1 reporter transcription, actives raise or lower the signal
In short: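 Fluorescence of capillary-separated, HpaI-digested RT-PCR reporter products gave IR1-element mRNA induction in HepG2 cells 24 h after dosing. Endogenous transcription factors drove the cis-regulated reporters; activity was fitted bidirectionally against DMSO.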

Bile acid receptor (Homo sapiens), sequence (Q96RI1 whole entry, looked up): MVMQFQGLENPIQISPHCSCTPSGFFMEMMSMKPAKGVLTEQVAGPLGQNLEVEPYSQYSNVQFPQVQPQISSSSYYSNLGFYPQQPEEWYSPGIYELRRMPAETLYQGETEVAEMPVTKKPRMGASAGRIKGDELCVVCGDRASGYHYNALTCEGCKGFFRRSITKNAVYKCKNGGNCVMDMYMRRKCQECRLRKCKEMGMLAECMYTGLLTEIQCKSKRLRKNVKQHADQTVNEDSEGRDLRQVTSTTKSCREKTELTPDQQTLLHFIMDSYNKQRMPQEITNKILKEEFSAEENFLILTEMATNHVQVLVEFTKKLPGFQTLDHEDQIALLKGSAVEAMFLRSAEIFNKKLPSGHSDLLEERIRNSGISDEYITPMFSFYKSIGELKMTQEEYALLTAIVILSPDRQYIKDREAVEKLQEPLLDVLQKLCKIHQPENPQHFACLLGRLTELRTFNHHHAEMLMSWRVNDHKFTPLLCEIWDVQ

outcome, inactive:
CCCC(=O)OC/C=C(\C)CCC=C(C)C, C/C=C(\C)C(=O)OCC/C=C\CC, CN1CCCC1, CCO[Si](CCCN)(OCC)OCC, CCC(=O)OCc1ccc(OC)cc1, CCCCCC1CCCC(=O)O1 (stereo not drawn), Cc1cc2nc3c(=O)[nH]c(=O)nc-3n(C[C@H](O)[C@H](O)[C@H](O)CO)c2cc1C, Cc1cc(-n2nc3ccc(Cl)cc3n2)c(O)c(C(C)(C)C)c1, O=C(OCc1ccccc1)c1ccccc1, c1ccc(CNc2ncnc3nc[nH]c23)cc1, NC(=O)c1ccc(N)cc1, CC(C)(C)NC(=O)[C@@H]1CN(Cc2cccnc2)CCN1C[C@@H](O)C[C@@H](Cc1ccccc1)C(=O)N[C@H]1c2ccccc2C[C@H]1O, Oc1cccc2ccccc12, Oc1ccc(Oc2ccccc2)cc1, CNC[C@H](O)[C@@H](O)[C@H](O)[C@H](O)CO

AC50, active:
COC(=O)[C@]1(C)CCC[C@@]2(C)[C@H]1CC=C1C=C(C(C)C)CC[C@@H]12 6.77 µM, CCCCCC[C@@H](O)C/C=C\CCCCCCCC(=O)O 149 µM

Tested on: not listed separately
Assay: ATG_GRE_CIS: Attagene CIS-FACTORIAL HepG2 Assay for human Glucocorticoid Response Elements (GRE) (AID 2282947)
Conditions: HepG2 GRE cis-reporter, Attagene multiplex mRNA; actives raise or lower the signal
In short: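 Fluorescence intensity of reporter-specific cDNA fragments, separated by capillary electrophoresis, provides the signal. Constructs carry cis-regulating promoters in transiently transfected HepG2 liver cells; 24 h incubation; fitting is bidirectional against DMSO.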

outcome, inactive:
CNC(=C[N+](=O)[O-])NCCSCc1csc(CN(C)C)n1, O=C1CCCCCCCCCCCCCC1, CCCC(=O)OC/C=C(\C)CCC=C(C)C, CCCCCCC(O)CCCCCCCCCCC(=O)OC (stereo not drawn), O=C(O)/C=C/C(=O)O, O=S(=O)(O)c1cccc2ccccc12, C/C=C(\C)C(=O)OCC/C=C\CC, CC/C=C\CC/C=C/C(OCC)OCC, C=CCOCC(CC)(CO)COCC=C, CCO[Si](CCCN)(OCC)OCC, CCC(=O)OCc1ccc(OC)cc1, CCc1cc(C(N)=S)ccn1, CCC(C)=NO, COc1cccc(OC)c1C(=O)O, CCCCCC1CCCC(=O)O1 (stereo not drawn), COC(=O)[C@]1(C)CCC[C@@]2(C)[C@H]1CC=C1C=C(C(C)C)CC[C@@H]12, Cc1cc2nc3c(=O)[nH]c(=O)nc-3n(C[C@H](O)[C@H](O)[C@H](O)CO)c2cc1C, Cc1cc(-n2nc3ccc(Cl)cc3n2)c(O)c(C(C)(C)C)c1, O=C(OCc1ccccc1)c1ccccc1, CCCCCCC1CCCC(=O)O1 (stereo not drawn), c1ccc(CNc2ncnc3nc[nH]c23)cc1, NC(=O)c1ccc(N)cc1, CC(=O)Nc1c(I)c(NC(C)=O)c(I)c(C(=O)O)c1I, CC(C)=CCOC(=O)c1ccccc1, CC(C)(C)NC(=O)[C@@H]1CN(Cc2cccnc2)CCN1C[C@@H](O)C[C@@H](Cc1ccccc1)C(=O)N[C@H]1c2ccccc2C[C@H]1O, Oc1cccc2ccccc12, C=CN1CCCCCC1=O, c1ccc2c(c1)Oc1ccccc1S2

AC50, active:
CCCCCC[C@@H](O)C/C=C\CCCCCCCC(=O)O 186 µM

Tested on: not listed separately
Assay: ATG_ISRE_CIS: Attagene CIS-FACTORIAL HepG2 Assay for human Interferon Regulatory Factor 1 (IRF1) binding to an Interferon-Stimulated Response Element (ISRE) (AID 2282948)
Conditions: HepG2 ISRE cis-reporter (Attagene), mRNA transcription readout; actives raise or lower the signal
In short: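 Read-out: fluorescent RT-PCR products resolved by capillary electrophoresis, reporting endogenous transcription factor activity via ISRE-driven reporter mRNA in transfected HepG2 cells dosed for 24 h; gain or loss fitted relative to DMSO.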

outcome, inactive:
COC(=O)c1ccccc1, O=C(O)/C=C/C(=O)O, O=S(=O)(O)c1cccc2ccccc12, C/C=C(\C)C(=O)OCC/C=C\CC, C=CCOCC(CC)(CO)COCC=C, CN1CCCC1, CCO[Si](CCCN)(OCC)OCC, CCCCCCC1CCC(=O)O1 (stereo not drawn), CCC(=O)OCc1ccc(OC)cc1, COc1cccc(OC)c1C(=O)O, C=C1CC[C@H]2C[C@@H]1C2(C)C, Cc1cc2nc3c(=O)[nH]c(=O)nc-3n(C[C@H](O)[C@H](O)[C@H](O)CO)c2cc1C, Cc1cc(-n2nc3ccc(Cl)cc3n2)c(O)c(C(C)(C)C)c1, O=C(OCc1ccccc1)c1ccccc1, CCCCCCC1CCCC(=O)O1 (stereo not drawn), c1ccc(CNc2ncnc3nc[nH]c23)cc1, NC(=O)c1ccc(N)cc1, CC(=O)Nc1c(I)c(NC(C)=O)c(I)c(C(=O)O)c1I, CC(C)=CCOC(=O)c1ccccc1, CC(C)(C)NC(=O)[C@@H]1CN(Cc2cccnc2)CCN1C[C@@H](O)C[C@@H](Cc1ccccc1)C(=O)N[C@H]1c2ccccc2C[C@H]1O, Oc1ccc(Oc2ccccc2)cc1, CC(=O)CCc1ccccc1, CNC[C@H](O)[C@@H](O)[C@H](O)[C@H](O)CO, CN(C)c1ccc(C(c2ccccc2)c2ccc(N(C)C)cc2)cc1, c1ccc2c(c1)Oc1ccccc1S2, CC[N+](CC)(CC(=O)Nc1c(C)cccc1C)Cc1ccccc1 (tested in a mixture with another compound)

AC50, active:
CC/C=C\CC/C=C/C(OCC)OCC 142 µM
